About 83,000 compounds went through this panel and 20% of them were active in at least one assay; those are over-represented in the sample as a whole.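 Plates (96-well) were seeded with cells, treated with compound at one concentration, and incubated for 48 hours before percent growth was determined.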 Unmarked numbers belong to inactive results. Calls of active or inactive are those of the source. Rule for the calls: active = growth percent below 10; inactive = the rest.

Common to all, as to assay: NCI-60 one-dose screen, 48 h (100 = growth as untreated, 0 = no growth, -100 = all killed)
Assay [1] relates to HCT-15 colon. The following applies: 10 µM unless noted.
In assay [2] the test system is HT29 colon. As to conditions: 10 µM unless noted.
Assay [3] concerns SNB-75 CNS. The following applies: 10 µM unless noted.
Assay [4] relates to SNB-19 CNS. As to conditions: 10 µM unless noted.
Assay [5] deals with U251 CNS. As to conditions: 10 µM unless noted.
Assay [6] concerns SK-MEL-5 melanoma. The following applies: 10 µM unless noted.
The test system of assay [7] is UACC-62 melanoma. The following applies: 10 µM unless noted.
In assay [8] the test system is LOX IMVI melanoma. As to conditions: 10 µM unless noted.
The subject of assay [9] is SK-MEL-28 melanoma. The following applies: 10 µM unless noted.
For assay [10], the system named is EKVX NSCLC. As to conditions: 10 µM unless noted.
Assay [11] deals with SN12C renal. As to conditions: 10 µM unless noted.
Assay [12] has as its system UO-31 renal. As to conditions: 10 µM unless noted.
The test system of assay [13] is TK-10 renal. As to conditions: 10 µM unless noted.
Assay [14] deals with ACHN renal. As to conditions: 10 µM unless noted.
The subject of assay [15] is CAKI-1 renal. As to conditions: 10 µM.
The test system of assay [16] is CCRF-CEM leukemia. As to conditions: 10 µM unless noted.
Assay [17] deals with MOLT-4 leukemia. The following applies: 10 µM unless noted.
Assay [18] deals with SK-MEL-2 melanoma. The following applies: 10 µM unless noted.
In assay [19] the test system is PC-3 prostate. As to conditions: 10 µM unless noted.
Assay [20] concerns A498 renal. The following applies: 10 µM unless noted.

For the compound `COc1ccc(C2C(C#N)=C(N)Oc3c2sc2ccc(C)cc32)cc1` (stereo not drawn), the growth was 19.2% in [1]; 25.3% in assay [2]; -3.3% (active) in assay [3]; 38.6% in assay [4]; 26.9% in [5]; 2.75% (active) in assay [6]. For the same compound, the growth in assay [7] is 23.4%; in assay [8], 38%; in assay [9] it was 55.6%; in assay [10], 53.4%; in [11], 34.9%; in assay [12], 41.7%. Moreover, the growth in assay [13] is 81.4%; in [14], 44.9%; in [15] it was 32.1%; in assay [16] it was 26.4%; in assay [17], 45%.
Consider `CCN1C(=O)N(CC)C2SC(N/N=C/c3ccc(OC)cc3)=NC21` (stereo not drawn), for which the growth in assay [1] is 12%; in [2] it was 15.1%; in assay [3], 27.3%; in [4], 23%; in assay [5], 24.5%; in assay [6], -0.548% (active). Besides, the growth in [7] was 38.4%; in assay [8], 3.58% (active); in assay [9], 60.2%; in assay [18] it was 61.4%; in assay [10], 41.8%; in [11] it was 24.3%. Moreover, the growth is 43.5% in assay [12]; 72.8% in assay [13]; 31.3% in [14]; 48.7% in assay [15]; 13.1% in assay [16]; 10.1% in assay [17].
Consider `C=CCn1c(SCC(=O)Nc2cccc(C(=O)/C=C/c3ccc(Cl)cc3)c2)nc2ccccc2c1=O`, for which the growth was 81.5% in [1]; 84.8% in [2]; 72.2% in assay [3]; 86.9% in assay [4]; 90.7% in assay [5]; 89% in assay [19]. Besides, the growth was 99.1% in assay [6]; 77.9% in assay [8]; 93.3% in assay [9]; 99.5% in [10]; 86.2% in assay [11]; 67.6% in assay [12]. Besides, the growth is 96.4% in assay [13]; 90.6% in assay [14]; 76.8% in assay [15]; 78% in [20]; 96.6% in assay [16]; 94% in assay [17].
Take `CN1CCN(c2ccc(C(=O)Nc3cccc(-c4cn(-c5ccc(S(N)(=O)=O)cc5)nn4)c3)cc2C(F)(F)F)CC1`: the growth in assay [1] was 41.1%; in assay [2], 16.7%; in assay [3] it was 64.9%; in assay [4], 86.6%; in [5] it was 59.6%; in assay [19] it was 69.8%. Further, the growth is 90.6% in assay [6]; 23.1% in assay [8]; 72.7% in assay [9]; 89.9% in [10]; 92.4% in [11]; 86.9% in [12]. For the same compound, the growth was 117% in [13]; 87.6% in assay [14]; 73.8% in assay [15]; 97.6% in assay [20]; 70.8% in assay [16]; 13.2% in [17].
For `Cc1ccc(-c2nnc3sc(C4=Cc5ccccc5OC=C4)nn23)cc1`, the growth in [1] is 92.9%; in assay [2], 101%; in [3] it was 79.1%; in [4], 92.1%; in [5], 96.6%; in assay [6], 92.2%. Also, the growth in [7] is 91.6%; in assay [8], 116%; in assay [9], 97.1%; in [18] it was 104%; in assay [10], 99.4%; in [11], 97.3%. Besides, the growth is 87.3% in assay [12]; 89.1% in assay [13]; 105% in [14]; 79.6% in assay [15]; 61.6% in assay [20]; 105% in [16]. Further, the growth in assay [17] was 82.8%.
For `NS(=O)(=O)c1ccc(Nc2nc(N/N=C/c3ccc(C(F)(F)F)cc3)nc(Nc3ccccc3)n2)cc1`, the growth in [1] is 31.3%; in assay [2], 11.4%; in assay [3], 42%; in assay [4], 33.8%; in [5] it was 18.6%; in assay [6], 34.5%. Besides, the growth in assay [7] was 14.9%; in [8], 9.92% (active); in assay [9], 27.2%; in assay [18] it was 28.7%; in [10] it was 53.7%; in assay [11] it was 42.9%. Further, the growth in [12] was 60.3%; in assay [13] it was 64.3%; in [14], 39.6%; in assay [15], 33.7%; in assay [20] it was 39.6%; in [16], 12%. The growth in [17] is 9.74% (active).
Consider `CCOC(=O)/C(F)=C/C1CC1C1CCCCC1` (stereo not drawn), for which the growth in assay [1] was 102%; in assay [2] it was 111%; in assay [3] it was 95.2%; in assay [4], 98.5%; in assay [5], 105%; in assay [19], 102%. Also, the growth in [6] was 99.8%; in assay [8], 98%; in assay [9], 100%; in assay [10], 110%; in assay [11], 103%; in assay [12] it was 91.5%. In addition, the growth in [13] was 95.3%; in assay [14], 105%; in assay [15], 90.9%; in assay [20] it was 97.2%; in [16], 114%; in assay [17], 102%.
Turning to `COc1ccc([C@H]2[C@H](O)C(=O)N2c2cc(OC)c(OC)c(OC)c2)cc1Cl`, the growth in assay [1] was 9.77% (active); in assay [2], 1.45% (active); in [3], 58.6%; in [4], 29.2%; in assay [5], 1.42% (active); in assay [19] it was 12.6%. Besides, the growth in [6] is -12.5% (active); in assay [8] it was 14.4%; in [10], 50.1%; in assay [11], 22.2%; in assay [12], 32.8%; in assay [13], 85.4%. For the same compound, the growth was 26.6% in assay [14], 30.6% in assay [15], -17% (active) in assay [20] and 16.4% in assay [16].

(Values after PubChem BioAssay (NCI).)
